Hit rate of the full screen: of about 360,000 compounds, about 11,000 (3.1%) were called active. Another 2% or so got no clear call; they are omitted. This is one part of a sample in which actives are shown more often than they occur. Rule as the data show it: active = fluorescence intensity above about 16000; inconclusive = no clear call, values can overlap the other calls; inactive = below that.

This assay in a line: counter-screen for toxin protease inhibitors: compound fluorescence, primary screen, artefact control for toxin protease inhibitor project, biochemical, multiplex microsphere, HTS (AID 624483). As to conditions: compound autofluorescence counterscreen, microsphere flow cytometry; hits give high values.
As for `CCN(C(=O)CSc1nnnn1-c1ccccc1OC)C1CCS(=O)(=O)C1` (stereo not drawn), the fluorescence intensity is 5910 (inactive).

Consider `O=C(CP(=O)(c1ccccc1)c1ccccc1)N1CCOCC1`, for which the fluorescence intensity is 4810 (inactive).

Turning to `COc1ccc(-c2nnn(CC(=O)N(CCO)C(C(=O)NC3CCCC3)c3ccc(F)cc3)n2)cc1` (stereo not drawn), the fluorescence intensity was 20700 (active).

Consider `COCc1cc(C)nc(SCC(=O)Nc2cccc(C)c2)c1C#N`, for which the fluorescence intensity was 4220 (inactive).

Turning to `CC(=O)c1ccc(N2C(=NC(=O)C(C)C)SC3CS(=O)(=O)CC32)cc1` (stereo not drawn), the fluorescence intensity is 4490 (inactive).

On to `Cc1ccc(CC2(C)C(=O)Nc3ccc(OC(F)(F)F)cc32)cc1` (stereo not drawn), for which the fluorescence intensity is 3690 (inactive).

Take `CCCn1nc(C(=O)N2CCCc3ccccc32)c2ccccc2c1=O`: the fluorescence intensity was 4370 (inactive).

`COc1cccc(NC(=O)Nc2ccc(F)cc2)c1`: the fluorescence intensity is 3940 (inactive).

In the case of `Cc1ccc2[nH]c(=O)c(CN(CCCN(C)C)C(=O)Nc3cccc(Cl)c3)cc2c1`, the fluorescence intensity is 21500 (active).

On to `CCc1ccc([C@@H]2CC(=O)[C@@H]3CN(S(=O)(=O)c4ccc(C)cc4)[C@H](c4ccc(Cl)cc4)C[C@@H]3N2S(=O)(=O)c2ccc(C)cc2)cc1`, for which the fluorescence intensity was 6290 (inactive).

Consider `CCCCn1c(SCC(=O)NCC2CCCO2)nc2ccc(N3CCOCC3)cc2c1=O` (stereo not drawn), for which the fluorescence intensity is 21100 (active).

On to `Cc1cccc(-c2cnc(C(O)c3cc(C)cc(C)c3)[nH]2)c1` (stereo not drawn), for which the fluorescence intensity is 3860 (inactive).

With `O=C(NCc1ccco1)C1CCCN1S(=O)(=O)c1ccccc1C(F)(F)F` (stereo not drawn), the fluorescence intensity was 4200 (inactive).

Turning to `CC(C)CCn1c(CN(C)Cc2ccccc2)nc2c1c(=O)n(C)c(=O)n2C`, the fluorescence intensity is 21400 (active).

Turning to `Cc1nc([N+](=O)[O-])cn1CC(=O)Nc1ccc(Cl)cc1`, the fluorescence intensity was 3080 (inactive).

On to `CC/S(CC1CC1(Cl)Cl)=N\S(=O)(=O)c1ccc(C)cc1` (stereo not drawn), for which the fluorescence intensity was 19500 (active).

Turning to `COc1ccccc1N(C)S(=O)(=O)c1ccc(C(=O)NC2CCCCCC2)cc1`, the fluorescence intensity was 5030 (inactive).

For `Cc1c(C(C)CCCO)oc(=O)c2c1Oc1c(C)c(C(C)C[C@@H](C)O)oc(=O)c1C2` (stereo partly drawn), the fluorescence intensity was 3640 (inactive).

For the compound `CCCCc1nc2ccc(F)cc2cc1C`, the fluorescence intensity was 6420 (inactive).

`CC(=NCc1ccc2c(c1)OCO2)c1c(O)[nH]c(=O)[nH]c1=O`: the fluorescence intensity was 4690 (inactive).

For the compound `CC(=O)C1=CCC(c2ccccc2)N(S(=O)(=O)c2ccc(C)cc2)C1` (stereo not drawn), the fluorescence intensity was 4360 (inactive).

In the case of `CC(=O)c1ccc(-c2cnc3c(NC=O)cc(-c4cccc(NS(C)(=O)=O)c4)cn23)cc1`, the fluorescence intensity was 4010 (inactive).

For `CCc1nc2ccc(C(=O)NCc3ccc(OC)cc3)cn2c1N(CC)Cc1cccc(Br)c1`, the fluorescence intensity was 4320 (inactive).

Consider `COc1ccccc1NC(=O)CSc1nc2sc(C)c(C)c2c(=O)n1Cc1ccco1`, for which the fluorescence intensity was 22300 (active).

Consider `CCn1c(SCC(=O)NCC2CCCO2)nc2ccccc21` (stereo not drawn), for which the fluorescence intensity was 4090 (inactive).

With `CCN1CCN(C2CCCCC2NS(=O)(=O)c2ccc(Cl)cc2)CC1` (stereo not drawn), the fluorescence intensity is 5580 (inactive).

Turning to `Cn1nnnc1SCC(=O)N1CCN(Cc2ccccc2)CC1`, the fluorescence intensity is 19800 (active).

On to `O=C(COc1ccc2oc3c(c2c1)CCCC3)Nc1ccccn1`, for which the fluorescence intensity is 3750 (inactive).

For `O=C(NC(c1ccccc1)c1ccccc1)N1CCN(CCO)CC1`, the fluorescence intensity is 20400 (active).

On to `CCOC(=O)CSc1nc2c(sc(=S)n2CCc2ccccc2)c(=O)n1Cc1ccco1`, for which the fluorescence intensity is 16400 (active).

For `O=C(NC(c1ccc(-c2ccccc2)cc1)c1cnccn1)C1CCN(CCOc2ccc(Cl)cc2Cl)CC1` (stereo not drawn), the fluorescence intensity is 4380 (inactive).

In the case of `COc1ccc(-c2[nH][nH]c(=O)c2NC(=O)c2ccc([N+](=O)[O-])cc2)cc1`, the fluorescence intensity was 4210 (inactive).

On to `CCCCn1nnnc1C(c1ccccc1)N1CCN(c2ccccc2OC)CC1` (stereo not drawn), for which the fluorescence intensity is 4370 (inactive).

Regarding `COc1ccc(C(=O)OCC(=O)NC(=O)CCSc2ccccc2)cc1`, the fluorescence intensity is 2520 (inactive).

With `Nc1nonc1-c1nc2ccccc2n1CCC(=O)O`, the fluorescence intensity is 23600 (active).

Consider `NC(=O)CSC1=Nc2ccccc2C2=NC(CCC(=O)NCc3ccc(F)cc3)C(=O)N12` (stereo not drawn), for which the fluorescence intensity is 3100 (inactive).

For `Cc1nn(CC2CC2)c(=O)n1N(C)c1ncc(C(F)(F)F)cc1Cl`, the fluorescence intensity is 4280 (inactive).

For `Cc1nc2ccc(S(=O)(=O)NCC(=O)NCCN3CCCCC3C)cc2s1` (stereo not drawn), the fluorescence intensity was 3450 (inactive).

Turning to `CCOC(=O)C(C)Sc1nc2ccccc2c(=O)n1CC1CCCCC1` (stereo not drawn), the fluorescence intensity was 19900 (active).

With `Cc1ccc(NC2CCCN(C(=O)CCc3cn[nH]c3)C2)cc1C` (stereo not drawn), the fluorescence intensity is 4290 (inactive).

With `CN(C)c1ccnc(Oc2ccc(F)cc2)c1C#N`, the fluorescence intensity is 8110 (inactive).

Consider `CN1OC[C@@H]2CN(C(=O)c3cccnc3)[C@H](c3ccc(N4CCCCC4)cc3)C[C@@H]21`, for which the fluorescence intensity was 4430 (inactive).

Take `CCOc1ccc(-c2noc(CCC(=O)NC3CCCC3)n2)cc1OC`: the fluorescence intensity is 4230 (inactive).

Regarding `Cc1nnc2sc(-c3ccco3)nn12`, the fluorescence intensity was 20800 (active).

For `COc1ccc2c(Cl)c(-c3nnco3)sc2c1`, the fluorescence intensity was 3460 (inactive).

For the compound `CN(C)C(=O)c1cccc(-c2cnc3sc(NCc4ccc5c(c4)OCO5)nn23)c1`, the fluorescence intensity is 3900 (inactive).

On to `O=C(NCc1ccccc1Cl)C1CCN(S(=O)(=O)N2CCOCC2)CC1`, for which the fluorescence intensity is 5690 (inactive).

In the case of `CC(C)COP(=O)(c1ccc(N(C)C)cc1)C(Nc1ccccc1)c1cccnc1` (stereo not drawn), the fluorescence intensity was 2300 (inactive).

Consider `COc1cccc(CNc2nc(NCc3cccs3)nc3ccsc23)c1`, for which the fluorescence intensity was 3840 (inactive).

Regarding `Cc1cc(C(=O)N2CCCC2(C)C(=O)O)c(C)o1` (stereo not drawn), the fluorescence intensity was 4080 (inactive).

As for `COc1ccc(C(=O)NC(=S)Nc2ccccc2N2CCN(S(C)(=O)=O)CC2)cc1OC`, the fluorescence intensity is 22100 (active).

Turning to `O=C(NNc1cc(Cl)ccc1Cl)c1cccnc1Cl`, the fluorescence intensity was 4240 (inactive).

Turning to `COc1ccc(-n2ncc3c(N4CCCc5ccccc54)ncnc32)cc1`, the fluorescence intensity was 11300 (inactive).

On to `COc1ccc2c(c1OC)C(=O)OC2Nc1nc(-c2ccccc2)cs1` (stereo not drawn), for which the fluorescence intensity was 2960 (inactive).

In the case of `Cc1cn([C@H]2C[C@H](O)[C@@H](/C=C/C(=O)NCCCc3ccccc3)O2)c(=O)[nH]c1=O`, the fluorescence intensity was 4330 (inactive).

Turning to `CCc1ccc2c(c1)NC(=O)C2(C)Cc1ccc(OC(F)(F)F)cc1` (stereo not drawn), the fluorescence intensity is 2900 (inactive).

As for `O=c1c2ccccc2[nH]c(=S)n1-c1cccc(Cl)c1`, the fluorescence intensity was 4010 (inactive).

Take `Cc1c(S(=O)(=O)NCc2ccccc2)c(=O)n(C)c(=O)n1C`: the fluorescence intensity is 4270 (inactive).

On to `O=S1(=O)CC(N2CCN(CCO)CC2)CN1Cc1cn(Cc2ccc(Cl)cc2)nn1` (stereo not drawn), for which the fluorescence intensity was 5500 (inactive).

Regarding `CN(C)c1cccc(NC(=O)c2ccc(-c3ccc(F)c(F)c3)c3ccoc23)c1`, the fluorescence intensity is 3910 (inactive).

As for `O=C(NCc1ccco1)C1CCCN(S(=O)(=O)c2cnc[nH]2)C1` (stereo not drawn), the fluorescence intensity is 5600 (inactive).

For `Cc1ccccc1C(=O)Nc1ccccc1NC(=O)c1ccccc1C`, the fluorescence intensity was 3760 (inactive).

As for `CCOCCC(=O)Nc1ccc2c(c1)c(=O)n(C)n2-c1ccc2ccccc2c1`, the fluorescence intensity was 4100 (inactive).

Consider `C=CCn1c(SCn2nnc3ccccc3c2=O)nnc1-c1ccc(Cl)cc1`, for which the fluorescence intensity is 15200 (inactive).

`CCCCOC(=O)NCN1C(=O)C2C3C=CC(C3)C2C1=O` (stereo not drawn): the fluorescence intensity is 3370 (inactive).

For `COC(=O)c1cc(C)sc1NC(=O)CC1Nc2ccccc2NC1=O` (stereo not drawn), the fluorescence intensity is 4220 (inactive).

With `Nc1c(-c2ccc(F)cc2)cnc2ncnn12`, the fluorescence intensity is 6020 (inactive).

As to `O=C1CCC(C(=O)N2CCC(O)(c3ccccc3)CC2)CN1CCc1ccccc1` (stereo not drawn), the fluorescence intensity is 5620 (inactive).

On to `O=C1NC[C@H](CCCCN2C[C@H](Cc3ccc(O)cc3)N(CC3CCCCC3)C(=O)C2=O)N(CCc2ccccc2)C1=O`, for which the fluorescence intensity is 4980 (inactive).

Take `CC(C)CCOc1ccc(C(=O)Nc2cc(S(=O)(=O)N3CCOCC3)ccc2N2CCOCC2)cc1`: the fluorescence intensity is 3010 (inactive).

With `COC(=O)c1ccc(OCC(=O)NC(C)(C)C)cc1`, the fluorescence intensity was 2670 (inactive).

Turning to `O=S(=O)(NCc1cccnc1)c1ccc(Br)s1`, the fluorescence intensity is 23300 (active).

For `O=C(NCCS(=O)(=O)N1CCN(c2ccccc2)CC1)c1cc(=O)c2ccccc2o1`, the fluorescence intensity is 2940 (inactive).

Take `CC(=O)Nc1ccc(S(=O)(=O)N2CCN(S(=O)(=O)c3cccs3)CC2)cc1`: the fluorescence intensity is 6050 (inactive).

As to `COC(=O)c1ccc2nc(-c3ccc(OC)c(OC)c3)c(Cc3ccccc3)n2c1`, the fluorescence intensity was 4370 (inactive).

On to `CCOn1c(SC(C)C)nc2ccccc2c1=O`, for which the fluorescence intensity was 10100 (inactive).

On to `O=C(NCc1ccccc1)C1c2ccccc2OCC(=O)N1CCCN1CCOCC1` (stereo not drawn), for which the fluorescence intensity was 4950 (inactive).

Take `Cc1cccc(C)c1-n1nnnc1C1(C)CCC(=O)N1CCOc1ccccc1` (stereo not drawn): the fluorescence intensity is 6150 (inactive).

Consider `COC(=O)[C@H](CC(C)C)NC(=O)N1CCCCC1C` (stereo partly drawn), for which the fluorescence intensity was 6670 (inactive).

Regarding `CC(C)CC(=O)N1CCC(O)(CS(=O)(=O)Cc2ccccc2)CC1`, the fluorescence intensity is 10100 (inactive).

For `Cc1ccccc1CSc1nnc(-c2ccccn2)n1N`, the fluorescence intensity is 16200 (active).

With `Cc1ccc(S(=O)(=O)NC2CCCCCC2)cc1`, the fluorescence intensity is 3430 (inactive).

Consider `Cc1ccccc1Nc1nc(N)nc(CSc2ccccc2)n1`, for which the fluorescence intensity was 2510 (inactive).

With `CC(=O)N1CCN(c2cccc(C)c2C)CC1`, the fluorescence intensity was 20800 (active).

On to `COc1ccccc1CNC(=O)C1CCN(S(C)(=O)=O)CC1`, for which the fluorescence intensity is 8350 (inactive).

On to `CN(C)C(=O)c1cccc(-c2cnc3c(NC=O)cc(-c4ccc(F)cc4)cn23)c1`, for which the fluorescence intensity was 3680 (inactive).

Take `CCOc1ccc(Cl)cc1-c1cc(C(=O)NCc2cccs2)[nH]n1`: the fluorescence intensity was 3900 (inactive).

In the case of `C/C(=N\NS(=O)(=O)c1ccccc1)c1c(O)cc(C)oc1=O`, the fluorescence intensity was 5910 (inactive).

Take `O=C(NCc1ccc2c(c1)OCO2)C12CC3CC(CC(C3)C1)C2`: the fluorescence intensity is 21300 (active).

Turning to `COc1ccc(NC(=O)CCCN2C(=O)C(c3ccccc3)Oc3cccnc32)cc1` (stereo not drawn), the fluorescence intensity was 5260 (inactive).

For `O=C(Nc1ccc(Cl)cn1)c1ccccc1-c1ccccc1`, the fluorescence intensity is 3610 (inactive).

Regarding `CCCCOc1ccc(NC(=O)CSCC(=O)OCC)cc1`, the fluorescence intensity is 21000 (active).

`CCc1nc2c(OCC(N)=O)cccn2c1N(C)C(=O)c1ccc(OC)cc1`: the fluorescence intensity was 3440 (inactive).

Source of the values: PubChem BioAssay AID624483 (NMMLSC, 2012).
